Assay results taken from PubChem BioAssay (NCI).
Compounds without any hit were thinned out: in the full panel of roughly 83,000, 20% have a hit.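 Percent growth is the endpoint: 0 to 100 indicates growth inhibition (40 means 60% inhibition), 0 means no net growth, and negative values indicate cell death.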 The source made the active and inactive calls.

Each compound was assayed on UACC-62 melanoma (assay: NCI-60 one-dose screen, 48 h (100 = growth as untreated, 0 = no growth, -100 = all killed)). Conditions: 10 µM unless noted.
Method: Growth inhibition of the UACC-62 human tumor cell line is measured as a screen for anti-cancer activity. Cells are grown in 96 well plates and exposed to the test compound for 48 hours. Compounds are tested at a single concentration, which is 10^-5 M for most compounds. The reported endpoint is percent growth (GI% or GIPRCNT), where numbers from 0 - 100% represent growth inhibition, and numbers from -100% - 0 represent cell death. For example, a value of 40 represents 60% growth inhibition. A value of 0 means no net growth occurred over the course of the experiment. A value of -40 indicates 40% of cells at the beginning of the experiment died by the end of the experiment. A value of -100 means all cells are dead at the end of the experiment.
NCI-60 Human Tumor Cell Lines Screen was performed using the standard one-dose NCI protocol, which is described in more detail at https://dtp.cancer.gov/discovery_development/nci-60/default.htm.
Compounds with GIPRCNT values below 10 were considered active. Activity score was based on GIPRCNT using the following formula: […]
Score is 0 for GIPRCNT values of 100 or above, 50 for GIPRCNT values of 0, and 100 for GIPRCNT values of -100.
In the case of Clc1cn2cc(-c3ccc(Cl)c(Cl)c3Cl)nc2s1, the growth is reported as 96.3% (inactive).
CCN(CC)Cc1cc(Nc2ccnc3cc(Cl)ccc23)cc(-c2ccc(Cl)cc2)c1O was tested, and the growth was 60.8% (inactive).
With C/C(=N\NC(=S)N1CCCCC1)c1ccccn1 the growth was -14.3% (active).
For Nc1c(C(=O)c2ccc(Br)cc2)sc2nc3c(cc12)CCCC3, the growth was 93.9% (inactive).
With COc1cc2nccc(Oc3ccc(NC(=O)C4(C(=O)Nc5ccc(F)cc5)CC4)cc3)c2cc1O the growth was 34.8% (inactive).
In the case of CCCCCCCCCC1=NC(C)(C)CN1C(C)(C)CO, the growth is reported as 98.8% (inactive).
With COc1ccc(C2=Nn3c(nnc3-c3ccc(Cl)cc3N)SC2)cc1 the growth was 86.6% (inactive).
Cc1ccccc1CNc1ncnc2[nH]ncc12 was tested, and the growth was 97.8% (inactive).
With CC(=O)[C@@]1(O)[C@H](C)C[C@H]2[C@@H]3C=C(C)C4=Cc5c(cnn5-c5ccccc5)C[C@]4(C)[C@H]3[C@@H](O)C[C@@]21C the growth was 1.84% (active).
In the case of COc1ccc(-c2nn(-c3cccc(Cl)c3)cc2/C=C2\C(=N)N(c3ccccc3)N=C2N)cc1, the growth is reported as -3.26% (active).
For CCOC(=O)c1ccc(NC(=O)NC2=NCCS2)cc1, the growth was 78.9% (inactive).
For Cc1nc([C@H]2CC[C@H]3[C@@H]4CCC5=CC(=O)CC[C@]5(C)[C@H]4CC[C@]23C)cs1, the growth was 59.4% (inactive).
CNCc1cccc2c1OCCOCCOCCC(C)S(=O)(=O)c1ccc(cc1)-c1cnc(N)c(n1)C(=O)N2 (stereo not given) was tested, and the growth was 60.6% (inactive).
For Cc1c(C)c(C)c([N+](=O)[O-])c([N+](=O)[O-])c1C, the growth was 83.6% (inactive).
c1ccc2c(Cc3csc4ccccc34)csc2c1 was tested, and the growth was 86.4% (inactive).
In the case of O=C1C(Cl)=C(N/N=c2/[nH][nH]/c(=N/NC3=C(Cl)C(=O)c4ccccc4C3=O)c3ccccc23)C(=O)c2ccccc21, the growth is reported as 25.7% (inactive).
CC1=C(O)C(=O)C(c2c(C)cc(C)c(Br)c2C)=C(O)C1=O was tested, and the growth was 40.7% (inactive).
O=[N+]([O-])c1cccc(N=C(Nc2cccc([N+](=O)[O-])c2)c2ccccc2)c1 was tested, and the growth was 70% (inactive).
With C#CCNC(=S)N/N=C(\C)c1ccccn1 the growth was -5.96% (active).
COc1ccc2[nH]c(C(=O)OCc3ccc4cccc(O)c4n3)cc2c1 was tested, and the growth was -81% (active).
For COc1cc2c(cc1OC)C(=O)C(Br)CC2 (stereo not given), the growth was 33% (inactive).
For COc1cccc(NC(=O)c2c(-c3ccccc3)c(-c3ccccc3)n[nH]c2=O)c1, the growth was 92.9% (inactive).
For C/C(=C\C(=N\N=C(N)N)c1ccc(Cl)cc1)c1ccc(Cl)cc1, the growth was -87.3% (active).
With C/C(CC(=O)NNc1ccc([N+](=O)[O-])cc1)=N\Nc1ccc([N+](=O)[O-])cc1 the growth was 9.12% (active).
For Fc1ccc(-c2ccnc3nc(-c4ccncc4)nn23)cc1, the growth was 116% (inactive).
For O=c1[nH]c2ccccc2n2cc3cccnc3c12, the growth was 53% (inactive).
With COC1CC(N)C2OC(c3ccccc3)OCC2O1 (stereo not given) the growth was 101% (inactive).
For Oc1ccc(Cl)cc1-c1cc(-c2ccccc2Cl)[nH]n1, the growth was 59.5% (inactive).
COc1ccc(C(=O)/C=C/c2cn(-c3ccccc3)nc2-c2cccc(Nc3ccnc4cc(Cl)ccc34)c2)cc1 was tested, and the growth was 89.9% (inactive).
In the case of CC1=NC(c2ccc(Cl)cc2)C2=C(N1)/C(=C/c1ccc(Cl)cc1)CCC2 (stereo not given), the growth is reported as 83.3% (inactive).
COc1cc(/C=C/C(=O)c2c(C)nc3ccccc3c2C)ccc1OCCCOc1cc2c(cc1OC)C(=O)N1CCC[C@H]1C=N2 was tested, and the growth was -81.3% (active).
CC(=O)Nc1ccc(Cl)cc1Cl was tested, and the growth was 96.4% (inactive).
With CC(C)OC(=O)c1ccc([N+](=O)[O-])cc1 the growth was 100% (inactive).
In the case of C=CCOc1c(Br)cc(Br)cc1Br, the growth is reported as 37.2% (inactive).
With CN(C)c1ccc(C(c2ccccc2)c2ccc(N(C)C)cc2)cc1 the growth was 98.3% (inactive).
CCCNC(=S)N/N=C(\C)c1ccccn1 was tested, and the growth was 11.1% (inactive).
In the case of CCN1CCN(Cc2ccc(NC(=O)c3nc4ccc5[nH]ncc5c4c4c3CCCC4)cc2C(F)(F)F)CC1, the growth is reported as -68.7% (active).
COc1ccc(/C=C2\N=C(c3cccnc3)N(c3ccccc3)NC2=O)cc1 was tested, and the growth was 95.4% (inactive).
Cc1n(Cc2ccc3ccccc3n2)cc[n+]1Cc1ccc2ccccc2n1 was tested, and the growth was 73% (inactive).
With CN1CCN(Cc2ccc(NC(=O)c3ccc(C#N)c(C#Cc4cnc(N)c5ncccc45)c3)cc2C(F)(F)F)CC1 the growth was 58.8% (inactive).
